Common to all, as to assay: DAPPL (digital affinity profiling via proximity ligation, sequencing); 10 mM Tris-HCl pH 7.5, 50 mM NaCl, 1 mM DTT, 4% glycerol, room temperature, 30 min; GST-TFs on glutathione beads, 16-mer random dsDNA library, 0.1% formaldehyde crosslink after washing; high values mean tight binding
One experiment has as its target T1, FEV (Homo sapiens, UniProt Q99581 1-238).
T1 sequence: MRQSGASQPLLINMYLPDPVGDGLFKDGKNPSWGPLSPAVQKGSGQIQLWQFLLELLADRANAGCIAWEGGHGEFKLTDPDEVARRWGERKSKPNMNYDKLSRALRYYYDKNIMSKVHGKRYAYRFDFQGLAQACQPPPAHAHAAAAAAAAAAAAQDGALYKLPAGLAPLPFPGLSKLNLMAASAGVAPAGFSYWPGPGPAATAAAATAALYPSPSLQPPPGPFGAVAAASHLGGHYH
The note with it: protein: recombinant; tags: N-terminal GST; dsDNA, one strand shown. In outline: (§1)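 Human transcription factors were made in yeast as GST fusions, captured on glutathione beads and barcoded with DNA. With a tag-only sample included, the pool was incubated with 200 nmole of a random double-stranded 16-mer DNA library in Tris/NaCl/DTT/glycerol buffer at room temperature for 30 min, then crosslinked with 0.1% formaldehyde after washing, ligated by proximity, amplified and sequenced. For binding signal, each hexamer's read frequency for a factor is divided by its frequency for the tag-only sample.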

In the next experiment the target is ETV5 (Homo sapiens, UniProt P41161 1-510). The note with it: protein: recombinant; tags: N-terminal GST; dsDNA, one strand shown. The method in brief:
as §1

The target of the next experiment is HSF1 (Homo sapiens, UniProt Q00613 1-529). The note with it: protein: recombinant; tags: N-terminal GST; chain copies: 3; dsDNA, one strand shown. The method in brief:
as §1

The target in a further experiment is T2, SPIC (Homo sapiens, UniProt Q8N5J4 1-248).
T2 sequence: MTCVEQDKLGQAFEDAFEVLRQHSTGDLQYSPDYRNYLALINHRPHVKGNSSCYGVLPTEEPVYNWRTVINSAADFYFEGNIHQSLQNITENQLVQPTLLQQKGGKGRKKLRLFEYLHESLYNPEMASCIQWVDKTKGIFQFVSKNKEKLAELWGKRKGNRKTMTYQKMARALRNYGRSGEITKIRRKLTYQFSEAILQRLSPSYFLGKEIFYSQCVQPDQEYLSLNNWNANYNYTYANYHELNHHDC
Conditions: protein: recombinant; tags: N-terminal GST; dsDNA, one strand shown. In outline: as §1

The target in a further experiment is ELF4 (Homo sapiens, UniProt Q99607 1-663). Conditions: protein: recombinant; tags: N-terminal GST; dsDNA, one strand shown. The method in brief:
as §1

In another experiment the target is T3, ELK4 (Homo sapiens, UniProt P28324-2 1-405).
T3 sequence: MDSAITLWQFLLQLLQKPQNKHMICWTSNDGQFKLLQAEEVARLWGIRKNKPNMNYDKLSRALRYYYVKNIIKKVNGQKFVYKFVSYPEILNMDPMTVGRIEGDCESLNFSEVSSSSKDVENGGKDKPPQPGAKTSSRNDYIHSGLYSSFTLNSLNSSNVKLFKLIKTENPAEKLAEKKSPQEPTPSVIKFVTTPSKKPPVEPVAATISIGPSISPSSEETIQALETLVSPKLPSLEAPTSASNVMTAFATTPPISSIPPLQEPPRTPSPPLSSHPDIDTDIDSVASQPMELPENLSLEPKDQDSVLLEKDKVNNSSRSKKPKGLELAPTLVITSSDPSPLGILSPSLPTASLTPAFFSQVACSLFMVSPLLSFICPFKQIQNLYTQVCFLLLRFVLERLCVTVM
Conditions: protein: recombinant; tags: N-terminal GST; dsDNA, one strand shown. In outline: as §1

The target in a further experiment is T4, ETV2 (Homo sapiens, UniProt O00321 1-342).
T4 sequence: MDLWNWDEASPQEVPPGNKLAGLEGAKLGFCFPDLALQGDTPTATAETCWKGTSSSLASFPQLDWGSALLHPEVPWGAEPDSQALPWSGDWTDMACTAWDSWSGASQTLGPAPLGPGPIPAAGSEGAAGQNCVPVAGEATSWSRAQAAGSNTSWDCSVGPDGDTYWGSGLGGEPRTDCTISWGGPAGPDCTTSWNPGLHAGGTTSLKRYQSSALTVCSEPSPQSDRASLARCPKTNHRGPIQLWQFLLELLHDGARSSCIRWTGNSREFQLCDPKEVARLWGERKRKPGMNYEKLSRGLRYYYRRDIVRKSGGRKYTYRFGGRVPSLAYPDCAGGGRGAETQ
The note with it: protein: recombinant; tags: N-terminal GST; dsDNA, one strand shown. In outline: as §1

The target of another experiment is T5, ELF3 (Homo sapiens, UniProt P78545 1-371).
T5 sequence: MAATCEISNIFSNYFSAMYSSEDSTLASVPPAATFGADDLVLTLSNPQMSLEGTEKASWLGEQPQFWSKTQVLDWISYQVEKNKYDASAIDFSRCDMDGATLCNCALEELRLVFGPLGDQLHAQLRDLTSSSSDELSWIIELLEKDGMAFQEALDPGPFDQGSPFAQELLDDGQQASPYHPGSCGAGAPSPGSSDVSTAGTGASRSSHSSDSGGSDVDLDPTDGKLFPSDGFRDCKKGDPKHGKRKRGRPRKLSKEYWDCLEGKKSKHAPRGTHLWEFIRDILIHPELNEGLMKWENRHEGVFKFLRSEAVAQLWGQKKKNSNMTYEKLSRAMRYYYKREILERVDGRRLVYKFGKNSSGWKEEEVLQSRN
The note with it: protein: recombinant; tags: N-terminal GST; dsDNA, one strand shown. In outline: as §1

Another experiment concerns the target CRX (Homo sapiens, UniProt O43186 1-299). Conditions: protein: recombinant; tags: N-terminal GST; dsDNA, one strand shown. In outline:
as §1

For the next experiment, the target named is ETV1 (Homo sapiens, UniProt P50549 1-477). The note with it: protein: recombinant; tags: N-terminal GST; dsDNA, one strand shown. The method in brief:
as §1

A further experiment addresses T6, ERF (Homo sapiens, UniProt P50548 1-548).
T6 sequence: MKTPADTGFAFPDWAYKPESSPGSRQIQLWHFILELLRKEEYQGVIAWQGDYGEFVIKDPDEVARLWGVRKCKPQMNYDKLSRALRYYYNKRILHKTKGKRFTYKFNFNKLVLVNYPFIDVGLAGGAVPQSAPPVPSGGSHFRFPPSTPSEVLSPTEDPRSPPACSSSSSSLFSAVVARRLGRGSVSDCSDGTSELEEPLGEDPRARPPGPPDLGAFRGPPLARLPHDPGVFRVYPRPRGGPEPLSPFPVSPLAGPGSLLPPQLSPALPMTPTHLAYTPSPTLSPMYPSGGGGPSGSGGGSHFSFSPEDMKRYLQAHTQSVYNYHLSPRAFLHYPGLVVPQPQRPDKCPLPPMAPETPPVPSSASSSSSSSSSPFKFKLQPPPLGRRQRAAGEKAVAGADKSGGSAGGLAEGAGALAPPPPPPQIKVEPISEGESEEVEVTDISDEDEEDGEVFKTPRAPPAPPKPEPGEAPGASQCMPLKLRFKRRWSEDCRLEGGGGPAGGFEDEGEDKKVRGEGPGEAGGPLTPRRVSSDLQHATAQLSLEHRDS
The note with it: protein: recombinant; tags: N-terminal GST; dsDNA, one strand shown. The method in brief:
as §1

Another experiment concerns the target T7, ETV3L (Homo sapiens, UniProt Q6ZN32 1-361).
T7 sequence: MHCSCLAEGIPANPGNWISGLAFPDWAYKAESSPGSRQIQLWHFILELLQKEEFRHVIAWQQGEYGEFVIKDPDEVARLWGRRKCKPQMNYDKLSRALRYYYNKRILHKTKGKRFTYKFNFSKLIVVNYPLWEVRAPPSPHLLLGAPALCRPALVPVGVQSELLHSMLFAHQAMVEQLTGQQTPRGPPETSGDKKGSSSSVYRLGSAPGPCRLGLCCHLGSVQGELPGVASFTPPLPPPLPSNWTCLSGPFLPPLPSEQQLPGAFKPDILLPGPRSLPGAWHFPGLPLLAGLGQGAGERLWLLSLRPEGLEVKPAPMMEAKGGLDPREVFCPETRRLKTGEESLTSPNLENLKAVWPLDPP
The note with it: protein: recombinant; tags: N-terminal GST; dsDNA, one strand shown. The method in brief: as §1

The target of the next experiment is T8, ETS2 (Homo sapiens, UniProt P15036 1-469).
T8 sequence: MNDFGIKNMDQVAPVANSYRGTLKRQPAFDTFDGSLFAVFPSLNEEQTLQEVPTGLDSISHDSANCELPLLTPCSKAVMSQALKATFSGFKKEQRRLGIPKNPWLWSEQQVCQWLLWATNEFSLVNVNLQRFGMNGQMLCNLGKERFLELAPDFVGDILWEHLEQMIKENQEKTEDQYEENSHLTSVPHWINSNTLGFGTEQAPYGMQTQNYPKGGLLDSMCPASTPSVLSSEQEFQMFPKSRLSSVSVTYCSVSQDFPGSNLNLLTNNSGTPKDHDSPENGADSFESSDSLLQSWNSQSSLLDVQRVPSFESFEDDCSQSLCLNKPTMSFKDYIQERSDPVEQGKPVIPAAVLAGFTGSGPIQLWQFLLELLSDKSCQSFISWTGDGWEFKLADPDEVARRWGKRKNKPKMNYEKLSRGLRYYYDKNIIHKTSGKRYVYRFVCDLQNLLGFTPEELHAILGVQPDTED
The note with it: protein: recombinant; tags: N-terminal GST; dsDNA, one strand shown. The method in brief: as §1

A further experiment concerns the target T9, SPDEF (Homo sapiens, UniProt O95238 1-335).
T9 sequence: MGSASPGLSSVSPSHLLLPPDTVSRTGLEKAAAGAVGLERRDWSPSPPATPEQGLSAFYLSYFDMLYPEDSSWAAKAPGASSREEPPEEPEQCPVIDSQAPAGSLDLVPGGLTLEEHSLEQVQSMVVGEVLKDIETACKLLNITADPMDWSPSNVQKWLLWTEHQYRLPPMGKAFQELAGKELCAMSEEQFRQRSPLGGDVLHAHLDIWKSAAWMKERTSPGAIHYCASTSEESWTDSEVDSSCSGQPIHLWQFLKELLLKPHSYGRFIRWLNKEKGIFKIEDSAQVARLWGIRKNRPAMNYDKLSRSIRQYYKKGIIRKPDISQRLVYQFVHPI
Conditions: protein: recombinant; tags: N-terminal GST; dsDNA, one strand shown. The method in brief: as §1

For another experiment, the target named is T10, ETV7 (Homo sapiens, UniProt Q9Y603 1-341).
T10 sequence: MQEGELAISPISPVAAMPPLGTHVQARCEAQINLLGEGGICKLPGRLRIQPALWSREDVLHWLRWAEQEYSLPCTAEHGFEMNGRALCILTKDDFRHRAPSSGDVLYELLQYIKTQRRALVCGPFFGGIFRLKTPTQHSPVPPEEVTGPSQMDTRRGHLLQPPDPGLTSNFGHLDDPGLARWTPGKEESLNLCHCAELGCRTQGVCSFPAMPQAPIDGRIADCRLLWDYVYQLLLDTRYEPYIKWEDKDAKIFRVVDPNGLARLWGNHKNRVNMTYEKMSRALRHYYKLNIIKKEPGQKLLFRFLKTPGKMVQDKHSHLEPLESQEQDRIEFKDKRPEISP
Conditions: protein: recombinant; tags: N-terminal GST; dsDNA, one strand shown. In outline:
as §1

The next experiment deals with T11, ELF5 (Homo sapiens, UniProt Q9UKW6-2 1-255).
T11 sequence: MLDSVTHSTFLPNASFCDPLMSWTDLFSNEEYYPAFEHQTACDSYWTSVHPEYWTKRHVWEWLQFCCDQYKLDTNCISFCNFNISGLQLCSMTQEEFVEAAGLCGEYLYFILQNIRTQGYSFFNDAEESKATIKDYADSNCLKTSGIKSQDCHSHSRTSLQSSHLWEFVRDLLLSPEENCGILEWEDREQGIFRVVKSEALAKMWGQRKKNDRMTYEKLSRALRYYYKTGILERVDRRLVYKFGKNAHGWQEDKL
The note with it: protein: recombinant; tags: N-terminal GST; dsDNA, one strand shown. The method in brief: as §1

The target of a further experiment is T12, ETV3 (Homo sapiens, UniProt P41162-2 1-143).
T12 sequence: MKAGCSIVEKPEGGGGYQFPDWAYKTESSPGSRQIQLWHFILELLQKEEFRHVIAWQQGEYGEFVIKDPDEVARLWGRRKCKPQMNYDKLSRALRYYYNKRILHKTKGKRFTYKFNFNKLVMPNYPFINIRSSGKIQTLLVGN
The note with it: protein: recombinant; tags: N-terminal GST; dsDNA, one strand shown. In outline:
as §1

For the next experiment, the target named is ETV6 (Homo sapiens, UniProt P41212 1-452). Conditions: protein: recombinant; tags: N-terminal GST; dsDNA, one strand shown. In outline: as §1
Sequence of ETV6 (P41212 whole entry): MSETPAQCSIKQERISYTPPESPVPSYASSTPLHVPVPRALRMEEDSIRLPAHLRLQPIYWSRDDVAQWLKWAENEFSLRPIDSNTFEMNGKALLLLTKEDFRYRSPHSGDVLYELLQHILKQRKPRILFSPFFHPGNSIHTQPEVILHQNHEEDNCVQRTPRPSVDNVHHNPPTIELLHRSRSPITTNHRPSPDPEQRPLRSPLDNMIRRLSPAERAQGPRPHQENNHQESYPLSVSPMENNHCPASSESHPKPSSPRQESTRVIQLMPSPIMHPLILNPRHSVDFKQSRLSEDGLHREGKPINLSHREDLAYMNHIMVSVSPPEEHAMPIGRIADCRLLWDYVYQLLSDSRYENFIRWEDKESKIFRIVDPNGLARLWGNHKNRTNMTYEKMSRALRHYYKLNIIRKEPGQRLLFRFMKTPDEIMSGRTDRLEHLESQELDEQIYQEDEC

Sequence of ETV5 (P41161 whole entry): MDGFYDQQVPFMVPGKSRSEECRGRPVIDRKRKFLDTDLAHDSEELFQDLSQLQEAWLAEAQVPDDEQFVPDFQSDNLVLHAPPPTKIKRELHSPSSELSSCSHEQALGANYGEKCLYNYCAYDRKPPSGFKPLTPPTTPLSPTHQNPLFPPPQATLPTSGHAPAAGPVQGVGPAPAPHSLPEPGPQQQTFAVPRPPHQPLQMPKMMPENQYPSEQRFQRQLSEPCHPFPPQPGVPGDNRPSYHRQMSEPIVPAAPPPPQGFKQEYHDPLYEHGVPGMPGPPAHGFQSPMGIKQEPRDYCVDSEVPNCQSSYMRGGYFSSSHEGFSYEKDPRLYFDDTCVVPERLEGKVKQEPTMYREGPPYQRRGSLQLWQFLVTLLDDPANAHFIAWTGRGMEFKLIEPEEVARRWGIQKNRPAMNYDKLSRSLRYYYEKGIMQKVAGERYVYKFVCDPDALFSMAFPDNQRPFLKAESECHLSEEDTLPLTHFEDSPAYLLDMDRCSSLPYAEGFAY
Sequence of HSF1 (Q00613 whole entry): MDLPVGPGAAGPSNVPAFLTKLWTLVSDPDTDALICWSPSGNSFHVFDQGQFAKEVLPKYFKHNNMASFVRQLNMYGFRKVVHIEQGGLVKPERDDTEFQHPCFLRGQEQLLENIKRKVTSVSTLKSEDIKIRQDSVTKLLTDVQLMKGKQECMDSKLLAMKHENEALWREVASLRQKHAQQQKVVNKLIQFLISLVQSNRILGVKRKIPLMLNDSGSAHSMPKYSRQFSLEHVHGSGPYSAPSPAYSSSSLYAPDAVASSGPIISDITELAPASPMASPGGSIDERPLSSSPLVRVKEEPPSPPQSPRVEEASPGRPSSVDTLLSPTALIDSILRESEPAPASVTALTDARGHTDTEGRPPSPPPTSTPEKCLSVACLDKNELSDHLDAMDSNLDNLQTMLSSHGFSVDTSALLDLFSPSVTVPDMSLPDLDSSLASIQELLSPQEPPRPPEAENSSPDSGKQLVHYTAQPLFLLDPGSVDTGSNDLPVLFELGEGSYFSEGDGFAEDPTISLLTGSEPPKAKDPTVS
Sequence of ELF4 (Q99607 whole entry): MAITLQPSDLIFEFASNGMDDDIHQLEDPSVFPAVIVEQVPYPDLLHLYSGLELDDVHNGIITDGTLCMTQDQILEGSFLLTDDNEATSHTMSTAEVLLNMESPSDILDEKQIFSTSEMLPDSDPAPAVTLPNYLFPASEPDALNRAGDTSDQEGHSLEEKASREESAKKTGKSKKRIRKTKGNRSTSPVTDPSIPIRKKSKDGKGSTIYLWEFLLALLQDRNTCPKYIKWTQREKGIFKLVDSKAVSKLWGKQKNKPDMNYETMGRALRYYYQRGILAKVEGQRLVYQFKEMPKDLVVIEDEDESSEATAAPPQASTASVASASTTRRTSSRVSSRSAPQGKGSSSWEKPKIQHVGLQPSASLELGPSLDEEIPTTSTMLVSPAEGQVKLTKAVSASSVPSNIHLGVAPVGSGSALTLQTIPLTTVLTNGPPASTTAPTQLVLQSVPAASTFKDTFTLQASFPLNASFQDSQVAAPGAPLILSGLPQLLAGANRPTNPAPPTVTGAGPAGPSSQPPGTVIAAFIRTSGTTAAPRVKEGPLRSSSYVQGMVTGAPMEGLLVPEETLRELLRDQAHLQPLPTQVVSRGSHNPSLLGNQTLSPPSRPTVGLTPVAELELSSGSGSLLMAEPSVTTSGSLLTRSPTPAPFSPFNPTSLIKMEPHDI
Sequence of CRX (O43186 whole entry): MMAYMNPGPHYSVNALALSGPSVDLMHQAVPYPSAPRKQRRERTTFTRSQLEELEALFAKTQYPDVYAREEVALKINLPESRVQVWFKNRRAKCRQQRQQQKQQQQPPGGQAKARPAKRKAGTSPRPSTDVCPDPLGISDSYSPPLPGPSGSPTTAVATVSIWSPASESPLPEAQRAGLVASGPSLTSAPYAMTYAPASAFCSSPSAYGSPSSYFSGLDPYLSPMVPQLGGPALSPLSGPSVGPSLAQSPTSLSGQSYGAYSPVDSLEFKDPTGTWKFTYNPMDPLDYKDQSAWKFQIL
Sequence of ETV1 (P50549 whole entry): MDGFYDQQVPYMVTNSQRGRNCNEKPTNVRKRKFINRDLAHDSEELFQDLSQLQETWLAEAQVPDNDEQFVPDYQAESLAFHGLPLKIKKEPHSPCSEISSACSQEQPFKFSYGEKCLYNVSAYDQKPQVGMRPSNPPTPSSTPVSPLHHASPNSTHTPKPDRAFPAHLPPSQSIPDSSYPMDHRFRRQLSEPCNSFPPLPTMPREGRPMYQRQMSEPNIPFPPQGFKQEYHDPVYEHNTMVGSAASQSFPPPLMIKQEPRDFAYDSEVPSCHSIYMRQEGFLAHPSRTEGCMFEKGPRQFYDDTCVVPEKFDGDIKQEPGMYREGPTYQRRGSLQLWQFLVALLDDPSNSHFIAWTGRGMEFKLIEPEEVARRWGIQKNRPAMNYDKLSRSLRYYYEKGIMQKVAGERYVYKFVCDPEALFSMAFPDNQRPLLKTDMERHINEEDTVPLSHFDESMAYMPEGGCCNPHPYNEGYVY

Consider CCTTTC, for which the binding signal was 1.71 fold enrichment (6-mer frequency, TF over GST control) with FEV; 1.51 fold enrichment (6-mer frequency, TF over GST control) with ETV5; 1.43 fold enrichment (6-mer frequency, TF over GST control) in the experiment with HSF1; 1.65 fold enrichment (6-mer frequency, TF over GST control) in the experiment with SPIC; 1.68 fold enrichment (6-mer frequency, TF over GST control) with ELF4; 1.64 fold enrichment (6-mer frequency, TF over GST control) in the experiment with ELK4. In addition, the binding signal in the experiment with ETV2 was 1.56 fold enrichment (6-mer frequency, TF over GST control); with ELF3, 1.42 fold enrichment (6-mer frequency, TF over GST control); with CRX, 1.27 fold enrichment (6-mer frequency, TF over GST control); with ETV1 it was 1.5 fold enrichment (6-mer frequency, TF over GST control); in the experiment with ERF, 1.62 fold enrichment (6-mer frequency, TF over GST control); with ETV3L, 1.54 fold enrichment (6-mer frequency, TF over GST control). Also, the binding signal with ETS2 is 1.59 fold enrichment (6-mer frequency, TF over GST control); with SPDEF, 1.5 fold enrichment (6-mer frequency, TF over GST control); with ETV7 it was 1.39 fold enrichment (6-mer frequency, TF over GST control); with ELF5 it was 1.75 fold enrichment (6-mer frequency, TF over GST control); in the experiment with ETV3, 1.62 fold enrichment (6-mer frequency, TF over GST control); with ETV6 it was 1.62 fold enrichment (6-mer frequency, TF over GST control).

For the origin of these results see PMC7862700, “An all-to-all approach to the identification of sequence-specific readers for epigenetic DNA modifications on cytosine”.
